# Experimental data taken from PubChem BioAssay (NCATS).
# Records with an inconclusive call do not appear. Where a call stands in place of a potency, no number is given. The source made the active and inactive calls. Unless noted, the call rests on the fitted dose curve; in most records, active means well fitted curve in the direction sought with a large enough effect; inconclusive means small, poorly fitted or top-dose-only effect, or another doubt; inactive means no such curve, though single readings can be large; an effect the other way counts as inactive or inconclusive.
# What was measured:
# [1] = qHTS for differential inhibitors of proliferation of Plasmodium falciparum line D10 (AID 1877); conditions: series mostly up to 28.7 µM;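 further: parasites grown with compound for 72 h before DNA staining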; further: potency means the concentration at half of the fitted maximal effect
# [2] = qHTS for differential inhibitors of proliferation of Plasmodium falciparum line Dd2 (AID 1882); conditions: Potency: Plasmodium falciparum Dd2 proliferation inhibition; series mostly up to 28.7 µM; further: nearly all actives have a fitted effect of over 65% in size; further: potency means the concentration at half of the fitted maximal effect
# Outline: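 SYBR Green I DNA fluorescence read-out, ex 485/em 535 nm. Signals were normalized to 0.29 uM artemisinin and DMSO wells, then corrected using vehicle-only plates flanking each stack. Parasite growth ran 72 h in erythrocytes before lysis.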
# [3] = qHTS for differential inhibitors of proliferation of Plasmodium falciparum line HB3 (AID 1886); conditions: Potency: Plasmodium falciparum HB3 proliferation inhibition; series mostly up to 28.7 µM;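 further: parasites grown with compound for 72 h before SYBR Green readout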; further: potency means the concentration at half of the fitted maximal effect
# [4] = target: Ferritin light chain (Equus caballus) (UniProt P02791); assay: qHTS Validation Assay for Identification of Novel General Anesthetics (AID 2323); conditions: horse apoferritin, anesthetic-site fluorescent probe displacement; series mostly up to 76.9 µM
# Sequence of Ferritin light chain (Equus caballus) (P02791 2-175 limits assumed): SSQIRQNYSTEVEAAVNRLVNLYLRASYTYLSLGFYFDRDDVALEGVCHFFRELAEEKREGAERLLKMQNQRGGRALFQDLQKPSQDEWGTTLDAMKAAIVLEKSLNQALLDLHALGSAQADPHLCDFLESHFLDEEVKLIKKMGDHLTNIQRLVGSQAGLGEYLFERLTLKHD
# Outline: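 Fluorescence at 535 nm (excitation 380 nm) reported loss of 1-AMA binding to horse-spleen apoferritin (10 uM) in PBS with 50% saturated 1-aminoanthracene, after 10 min room-temperature incubation with compound; values from Hill fits of normalized response.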
# [5] = target: ATP-dependent DNA helicase Q1 (Homo sapiens) (UniProt P46063); assay: qHTS Validation Assay for Inhibitors of RecQ-Like Dna Helicase 1 (RECQ1) (AID 2353); conditions: recombinant RECQ1 helicase DNA unwinding assay; series mostly up to 25.6 µM
# Sequence of ATP-dependent DNA helicase Q1 (Homo sapiens) (P46063 whole entry, looked up): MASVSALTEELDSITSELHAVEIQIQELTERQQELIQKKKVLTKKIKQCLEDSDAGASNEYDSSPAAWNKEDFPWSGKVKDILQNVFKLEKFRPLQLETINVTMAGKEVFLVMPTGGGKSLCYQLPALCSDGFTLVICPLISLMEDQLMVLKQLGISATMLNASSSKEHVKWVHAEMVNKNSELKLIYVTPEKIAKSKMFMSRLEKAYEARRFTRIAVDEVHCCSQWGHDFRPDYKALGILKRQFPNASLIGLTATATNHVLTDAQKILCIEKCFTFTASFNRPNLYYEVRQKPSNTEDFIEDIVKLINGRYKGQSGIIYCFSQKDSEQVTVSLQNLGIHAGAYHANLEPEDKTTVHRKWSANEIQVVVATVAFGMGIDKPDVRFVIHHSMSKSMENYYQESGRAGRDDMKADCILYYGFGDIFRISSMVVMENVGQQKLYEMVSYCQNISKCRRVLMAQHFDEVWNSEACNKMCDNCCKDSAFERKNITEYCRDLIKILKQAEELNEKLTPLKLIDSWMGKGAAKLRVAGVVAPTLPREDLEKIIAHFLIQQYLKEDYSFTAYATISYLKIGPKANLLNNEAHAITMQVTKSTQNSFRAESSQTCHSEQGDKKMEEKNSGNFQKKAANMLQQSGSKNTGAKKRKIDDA
# Outline: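 50 nM RECQ1T1 preincubated 15 min with compound in Tris pH 8.0 buffer with MgCl2, DTT, Tween-20 and 2.5 ug/ml poly(dI-dC); started with 200 nM TAMRA/BHQ-2 forked duplex and 2 mM ATP. Unwinding read as fluorescence (525/598 nm), two reads 2 h apart.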
# [6] = target: RecQ-like DNA helicase BLM (Homo sapiens) (UniProt P54132); assay: qHTS Validation Assay for Inhibitors of Bloom's syndrome helicase (BLM) (AID 2364); conditions: BLM helicase DNA unwinding, fluorescence, in vitro; series mostly up to 57.1 µM
# Sequence of RecQ-like DNA helicase BLM (Homo sapiens) (P54132 whole entry, looked up): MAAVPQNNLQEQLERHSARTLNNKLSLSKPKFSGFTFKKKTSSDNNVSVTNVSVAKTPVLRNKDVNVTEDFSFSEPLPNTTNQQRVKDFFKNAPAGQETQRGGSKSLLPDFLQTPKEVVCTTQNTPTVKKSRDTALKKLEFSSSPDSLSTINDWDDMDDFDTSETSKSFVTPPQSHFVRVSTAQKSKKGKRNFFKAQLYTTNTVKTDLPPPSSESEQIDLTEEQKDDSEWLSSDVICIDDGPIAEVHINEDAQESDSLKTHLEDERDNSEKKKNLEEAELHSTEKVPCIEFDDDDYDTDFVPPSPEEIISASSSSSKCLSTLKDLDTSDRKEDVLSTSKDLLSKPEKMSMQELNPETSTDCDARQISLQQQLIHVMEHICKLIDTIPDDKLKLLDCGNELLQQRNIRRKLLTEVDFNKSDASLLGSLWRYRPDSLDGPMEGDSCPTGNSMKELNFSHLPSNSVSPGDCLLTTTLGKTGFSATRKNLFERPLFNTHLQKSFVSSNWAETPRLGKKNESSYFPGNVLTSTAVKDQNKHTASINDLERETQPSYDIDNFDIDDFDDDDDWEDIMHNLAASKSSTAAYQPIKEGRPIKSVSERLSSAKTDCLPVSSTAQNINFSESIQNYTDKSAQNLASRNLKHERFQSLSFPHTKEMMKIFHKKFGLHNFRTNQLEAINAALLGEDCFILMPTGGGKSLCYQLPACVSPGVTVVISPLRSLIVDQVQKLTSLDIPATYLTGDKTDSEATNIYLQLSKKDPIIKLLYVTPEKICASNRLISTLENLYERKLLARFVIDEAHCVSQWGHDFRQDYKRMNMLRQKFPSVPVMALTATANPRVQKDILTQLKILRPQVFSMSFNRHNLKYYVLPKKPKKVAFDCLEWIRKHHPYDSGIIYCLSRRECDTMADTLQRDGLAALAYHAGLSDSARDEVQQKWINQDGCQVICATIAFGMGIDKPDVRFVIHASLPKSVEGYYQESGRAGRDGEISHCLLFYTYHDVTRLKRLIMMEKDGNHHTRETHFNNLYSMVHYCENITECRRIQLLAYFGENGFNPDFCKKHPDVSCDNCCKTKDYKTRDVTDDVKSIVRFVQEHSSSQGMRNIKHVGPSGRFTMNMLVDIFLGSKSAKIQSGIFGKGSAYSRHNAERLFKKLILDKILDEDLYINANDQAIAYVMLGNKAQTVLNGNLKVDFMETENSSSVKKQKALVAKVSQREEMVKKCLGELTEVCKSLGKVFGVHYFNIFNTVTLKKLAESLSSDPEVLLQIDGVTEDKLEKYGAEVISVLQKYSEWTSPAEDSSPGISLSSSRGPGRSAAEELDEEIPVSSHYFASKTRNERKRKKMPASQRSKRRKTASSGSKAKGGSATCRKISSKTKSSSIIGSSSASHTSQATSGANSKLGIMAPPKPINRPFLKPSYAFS
# Outline: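 Forked 20-bp duplex substrate (200 nM, TAMRA/BHQ-2) plus 2 mM ATP added after 15 min compound preincubation with 50 nM enzyme, pH 8.0, poly(dI-dC) 2.5 ug/ml. Strand separation followed by fluorescence (525/598 nm) over 2 h, normalized to enzyme-free and DMSO controls.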
# [7] = qHTS for differential inhibitors of proliferation of Plasmodium falciparum line W2 (AID 1883); conditions: Potency: Plasmodium falciparum W2 proliferation inhibition; series mostly up to 28.7 µM;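 further: potency means the concentration at half of the fitted maximal effect; parasites grown with compound for 72 h before lysis and staining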
# [8] = qHTS Assay for Modulators of Human Peripheral Myelin Protein 22 (PMP22) Expression/Activity (AID 1967; active means well fitted curve in the direction sought with a large enough effect in the signal ratio; the % refers to the signal ratio); conditions: Cell-based PMP22 reporter, dual-color luciferase ratio, mouse Pmp22 promoter in mouse Schwann cells; series mostly up to 115 µM
# Outline: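 Luminescence ratio of Pmp22 promoter-driven green luciferase to EF-alpha-driven red luciferase, in engineered mouse MSC80 Schwann cells, served as read-out. Compounds were incubated 24h; untreated cells defined 0% Activity; curves were classified by r2, magnitude and activity.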
# [9] = qHTS Assay for Identification of Small Molecule Inducers of Hypoxia Response (AID 2120; active means well fitted curve in the direction sought with a large enough effect in the signal ratio, with a control signal flat, not every such curve was filed as active; the % refers to the signal ratio); conditions: hypoxia response reporter cells, beta-lactamase ratio readout; series mostly up to 104 µM
# Outline: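 Induction of beta-lactamase reporter activity was measured in CellSensor HRE-bla ME-180 cells after 17 h compound treatment at 37 degrees C, using CCF4 substrate and the 460nm/530nm emission ratio to derive AC50 values.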
smiles,measurement,setting,value
CCOC(=O)c1ncn2c1[C@@H]1CCCN1C(=O)c1cc(OC)ccc1-2,Potency,[1],inactive
same,Potency,[2],inactive
same,Potency,[3],inactive
same,outcome,[4],inactive
same,Potency,[5],inactive
same,Potency,[6],inactive
CCCN1CC[C@@H]2c3cc(O)ccc3CC[C@@H]21,Potency,[2],inactive
same,Potency,[7],10 µM (active)
same,Potency,[3],inactive
same,outcome,[8],inactive
same,outcome,[4],inactive
same,Potency,[5],inactive
same,Potency,[6],inactive
COc1ccc(CNC(=O)/C=C/c2ccc3[nH]cc(CCN(C)C)c3c2)cc1,Potency,[1],11.2 µM (active)
same,Potency,[7],8.91 µM (active)
same,Potency,[3],10 µM (active)
same,outcome,[4],inactive
same,Potency,[5],inactive
same,Potency,[6],inactive
Clc1cc(I)cc(Cl)c1NC1=NCCN1,Potency,[2],inactive
same,Potency,[7],14.1 µM (active)
same,outcome,[8],inactive
same,outcome,[4],inactive
NC(Cc1ccc(N(CCCl)CCCl)cc1)C(=O)O (stereo not given),Potency,[1],12.6 µM (active)
same,Potency,[7],10 µM (active)
same,Potency,[3],12.6 µM (active)
same,outcome,[4],inactive
same,Potency,[5],inactive
same,Potency,[6],inactive
CCCN(CCC)CCc1ccc(O)c(O)c1,Potency,[1],14.1 µM (active)
same,Potency,[7],10 µM (active)
same,Potency,[3],11.2 µM (active)
same,outcome,[4],inactive
same,Potency,[5],inactive
same,Potency,[6],inactive
C=CCN1CC[C@]23c4c5ccc(O)c4O[C@H]2/C(=N/NC(=O)c2ccccc2)CC[C@@]3(O)[C@H]1C5,Potency,[1],3.16 µM (active)
same,Potency,[7],3.16 µM (active)
same,Potency,[3],11.2 µM (active)
same,outcome,[8],inactive
same,outcome,[4],inactive
same,Potency,[5],inactive
C[C@H](N)CN1CCc2ccc(Br)cc21,Potency,[2],8.91 µM (active)
same,Potency,[7],2.24 µM (active)
same,Potency,[3],11.2 µM (active)
same,outcome,[4],inactive
same,Potency,[6],inactive
CCCCCCCCCCCCCC(=O)O[C@@H]1[C@@H](C)[C@@]2(O)[C@@H](C=C(CO)C[C@@]3(O)C(=O)C(C)=C[C@@H]23)C2C(C)(C)[C@@]21OC(C)=O (stereo not given in full),Potency,[1],11.2 µM (active)
same,Potency,[7],7.08 µM (active)
same,Potency,[3],12.6 µM (active)
same,Potency,[5],inactive
C=CCN1CCC23c4c5ccc(O)c4O[C@H]2C(=O)CC[C@@]3(O)C1C5 (stereo not given in full),Potency,[1],inactive
same,Potency,[2],inactive
same,Potency,[3],inactive
same,outcome,[4],inactive
O=[N+]([O-])c1ccc2nc(N3CCNCC3)ccc2c1,Potency,[1],12.6 µM (active)
same,Potency,[7],7.94 µM (active)
same,Potency,[3],12.6 µM (active)
same,outcome,[4],inactive
same,Potency,[5],inactive
same,Potency,[6],inactive
NC(=O)COc1c(F)cc(SCCNS(=O)(=O)c2ccccc2)cc1F,Potency,[1],inactive
same,Potency,[2],inactive
same,Potency,[3],inactive
same,outcome,[4],inactive
same,Potency,[5],inactive
same,Potency,[6],inactive
CCCN(CCC)CCc1c[nH]c2ccc(C(N)=O)cc12,Potency,[1],inactive
same,Potency,[2],inactive
same,Potency,[3],inactive
same,outcome,[4],inactive
same,Potency,[5],inactive
same,Potency,[6],inactive
N#CC(C#N)=Cc1cc(O)c(O)c(O)c1,Potency,[1],12.6 µM (active)
same,Potency,[7],7.94 µM (active)
same,Potency,[3],11.2 µM (active)
same,outcome,[4],inactive
same,Potency,[5],inactive
COc1cc(CC(C)N)c(OC)cc1I (stereo not given),Potency,[1],inactive
same,Potency,[7],4.47 µM (active)
same,Potency,[3],inactive
same,outcome,[4],inactive
same,Potency,[5],inactive
same,Potency,[6],inactive
NC(N)=Nc1ccc2[nH]c3c(c2c1)C[C@@]1(O)[C@H]2Cc4ccc(O)c5c4[C@@]1(CCN2CC1CC1)[C@H]3O5,Potency,[2],inactive
same,Potency,[3],inactive
same,Potency,[6],inactive
CC(C)Nc1ccc(Nc2ccccc2)cc1,outcome,[9],inactive
OCc1cnc[nH]1,Potency,[2],inactive
same,Potency,[3],10 µM (active)
same,outcome,[4],inactive
same,Potency,[6],inactive
CN1C2CCC1CC(OC(c1ccccc1)c1ccccc1N)C2 (stereo not given),Potency,[7],2.51 µM (active)
same,Potency,[3],10 µM (active)
same,outcome,[4],inactive
same,Potency,[5],inactive
same,Potency,[6],inactive
C[C@H]1CCC[C@H](O)CCCCCc2cc(O)cc(O)c2C(=O)O1,outcome,[9],inactive
Cc1sc2ccccc2c1CC1=NCCN1,Potency,[7],8.91 µM (active)
same,outcome,[8],inactive
same,outcome,[4],inactive
same,Potency,[5],inactive
same,Potency,[6],inactive
Clc1ccccc1Cl,outcome,[9],inactive
O=[N+]([O-])c1ccccc1,outcome,[9],inactive
CC(C)CCON=O,outcome,[9],inactive
CCCCCCCCOC(=O)c1ccccc1C(=O)OCCCCCCCC,outcome,[9],inactive
S=C=S,outcome,[9],inactive
CC(C)NP(=O)(NC(C)C)OP(=O)(NC(C)C)NC(C)C,Potency,[2],inactive
same,Potency,[7],11.2 µM (active)
same,outcome,[8],inactive
same,outcome,[4],inactive
same,Potency,[5],inactive
same,Potency,[6],inactive
O=C(O)C(Cl)(Cl)Cl,outcome,[9],inactive
ClCC1CO1 (stereo not given),outcome,[9],inactive
ClC=C(Cl)Cl,outcome,[9],inactive
NC(=O)c1ccc(OCC(O)CN2CC=C(c3ccc(F)cc3)CC2)cc1 (stereo not given),Potency,[7],7.94 µM (active)
same,outcome,[4],inactive
same,Potency,[5],inactive
same,Potency,[6],inactive
O=C1CCO1,outcome,[9],inactive
COC(=O)N1CCN(C(=O)Cc2ccc(Cl)c(Cl)c2)C(CN2CCCC2)C1 (stereo not given),Potency,[2],7.94 µM (active)
same,Potency,[7],2.82 µM (active)
same,outcome,[4],inactive
same,Potency,[5],inactive
